# Experimental data as given in PMC5700166.
# Positions count from the first letter of the chain named.
# What was measured:
# Assay in all cases: protein-binding microarray (PBM); PBM: ~300 nM protein, 6 mM HEPES pH 7.8, 80 mM KCl, 0.5 mM EDTA, 0.5 mM EGTA, 6% glycerol, 35 ng/ul poly-dIdC, 1% milk, 1 h, room temperature; Ap Aiptasia and Nv Nematostella (sea anemones) / Co Capsaspora / Aq Amphimedon (sponge) / Dm Drosophila / Hu human; RHD is the Rel homology domain; high values mean tight binding
# Conditions in all cases: dsDNA, one strand shown
# GST-Ap-NF-kB RHD = molecular target: T1, GST-Ap-NF-kB RHD (Exaiptasia pallida (Aiptasia), UniProt A0A913YAJ5 2-422)
# T1 sequence: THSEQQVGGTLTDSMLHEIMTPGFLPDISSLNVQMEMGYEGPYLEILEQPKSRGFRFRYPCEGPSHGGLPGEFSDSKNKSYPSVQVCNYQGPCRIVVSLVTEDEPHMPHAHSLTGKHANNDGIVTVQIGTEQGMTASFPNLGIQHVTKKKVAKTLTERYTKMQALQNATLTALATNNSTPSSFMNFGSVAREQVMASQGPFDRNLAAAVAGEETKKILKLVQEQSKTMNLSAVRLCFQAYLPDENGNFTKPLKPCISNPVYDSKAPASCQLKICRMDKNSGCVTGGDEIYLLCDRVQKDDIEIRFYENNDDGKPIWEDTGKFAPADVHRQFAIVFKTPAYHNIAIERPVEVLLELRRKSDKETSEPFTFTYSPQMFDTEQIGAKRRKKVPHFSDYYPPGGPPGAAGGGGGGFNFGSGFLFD
# [1] = molecular target: T2, GST-Nv-NF-kB (Cys allele) (Nematostella vectensis, UniProt E5G601 2-411)
# T2 sequence: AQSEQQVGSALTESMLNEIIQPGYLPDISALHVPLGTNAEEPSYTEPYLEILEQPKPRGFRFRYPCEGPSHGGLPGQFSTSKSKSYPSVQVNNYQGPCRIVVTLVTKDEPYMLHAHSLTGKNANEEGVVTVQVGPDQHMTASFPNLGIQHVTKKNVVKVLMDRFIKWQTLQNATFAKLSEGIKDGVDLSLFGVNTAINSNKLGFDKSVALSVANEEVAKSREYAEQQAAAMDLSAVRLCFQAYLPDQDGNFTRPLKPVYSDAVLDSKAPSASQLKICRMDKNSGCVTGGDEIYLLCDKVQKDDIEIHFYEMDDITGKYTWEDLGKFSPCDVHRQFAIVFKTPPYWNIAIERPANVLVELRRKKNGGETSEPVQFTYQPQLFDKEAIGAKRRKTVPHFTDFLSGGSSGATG
# GST-Dm-Relish = molecular target: T3, GST-Dm-Relish (Drosophila melanogaster, UniProt Q94527 99-473)
# T3 sequence: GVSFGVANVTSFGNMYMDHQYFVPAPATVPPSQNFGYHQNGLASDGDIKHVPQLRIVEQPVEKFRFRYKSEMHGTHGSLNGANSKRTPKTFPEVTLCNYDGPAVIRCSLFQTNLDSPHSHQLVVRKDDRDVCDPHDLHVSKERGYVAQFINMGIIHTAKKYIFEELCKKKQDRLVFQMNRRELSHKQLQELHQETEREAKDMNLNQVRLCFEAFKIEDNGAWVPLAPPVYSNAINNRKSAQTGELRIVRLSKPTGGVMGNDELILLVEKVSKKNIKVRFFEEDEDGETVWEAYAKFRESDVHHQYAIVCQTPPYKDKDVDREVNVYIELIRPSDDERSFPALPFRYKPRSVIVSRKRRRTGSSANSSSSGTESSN
# GST-Aq-NF-kB = molecular target: T4, GST-Aq-NF-kB (Amphimedon queenslandica, UniProt A9Y5G7 2-389)
# T4 sequence: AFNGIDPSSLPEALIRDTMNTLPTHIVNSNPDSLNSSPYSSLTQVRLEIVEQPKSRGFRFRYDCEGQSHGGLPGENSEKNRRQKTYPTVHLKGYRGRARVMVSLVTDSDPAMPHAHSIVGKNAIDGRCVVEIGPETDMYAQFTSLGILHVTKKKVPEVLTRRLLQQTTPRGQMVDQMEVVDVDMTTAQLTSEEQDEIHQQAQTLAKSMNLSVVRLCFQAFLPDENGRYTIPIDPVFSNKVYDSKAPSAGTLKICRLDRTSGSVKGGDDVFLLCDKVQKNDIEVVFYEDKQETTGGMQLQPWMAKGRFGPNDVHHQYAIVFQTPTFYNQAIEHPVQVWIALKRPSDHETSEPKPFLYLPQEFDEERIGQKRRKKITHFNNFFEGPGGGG
# GST-Hu-p50 = GST-Hu-p50 (Homo sapiens, UniProt P19838 7-356)
# GST-Hu-p50, sequence (P19838 7-356): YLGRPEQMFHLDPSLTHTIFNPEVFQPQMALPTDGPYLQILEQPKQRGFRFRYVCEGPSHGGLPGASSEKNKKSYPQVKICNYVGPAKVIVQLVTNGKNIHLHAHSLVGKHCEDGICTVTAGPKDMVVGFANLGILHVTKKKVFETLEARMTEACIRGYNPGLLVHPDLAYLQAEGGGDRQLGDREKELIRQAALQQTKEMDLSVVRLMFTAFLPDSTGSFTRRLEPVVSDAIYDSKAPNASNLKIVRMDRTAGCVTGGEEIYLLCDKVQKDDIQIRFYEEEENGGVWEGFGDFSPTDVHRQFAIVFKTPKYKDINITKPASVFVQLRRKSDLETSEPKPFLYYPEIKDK
# GST-Co-NF-kB = molecular target: T5, GST-Co-NF-kB (Capsaspora owczarzaki, UniProt F1ARL5 200-546)
# T5 sequence: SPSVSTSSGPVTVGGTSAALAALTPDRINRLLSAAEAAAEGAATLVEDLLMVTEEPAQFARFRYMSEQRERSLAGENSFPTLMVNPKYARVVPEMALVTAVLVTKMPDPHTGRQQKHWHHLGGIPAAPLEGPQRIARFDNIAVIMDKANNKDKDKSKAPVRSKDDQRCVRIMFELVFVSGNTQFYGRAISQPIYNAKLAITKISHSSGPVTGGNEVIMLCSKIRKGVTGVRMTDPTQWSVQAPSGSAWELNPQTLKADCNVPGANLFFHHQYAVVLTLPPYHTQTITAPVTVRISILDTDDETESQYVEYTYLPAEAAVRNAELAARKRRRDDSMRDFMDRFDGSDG
# [2] = molecular target: T6, GST-Nv-NF-kB (Ser allele) (Nematostella vectensis, UniProt A7UNT2 2-411)
# T6 sequence: T2 sequence with Q21R, C66S, S207N, E215Q, V217A, E225K, A268E, D399E
Sequence,binding signal (GST-Ap-NF-kB RHD) [z-score],binding signal [1] [z-score],binding signal (GST-Dm-Relish) [z-score],binding signal (GST-Aq-NF-kB) [z-score],binding signal (GST-Hu-p50) [z-score],binding signal (GST-Co-NF-kB) [z-score],binding signal [2] [z-score]
CCGATTAACATCAGAAAAACACCTGATGTTAATCGGGTCTTGATTCGCTTGACGCTGCTG,2.56,3.55,3.66,3.91,5.37,,
CCGATTAACATCAGGGGCTTCCATGATGTTAATCGGGTCTTGATTCGCTTGACGCTGCTG,4.37,4.89,6.97,5.03,4.38,,
CCGATTAACATCAGATAAACCCCTGATGTTAATCGGGTCTTGATTCGCTTGACGCTGCTG,4.36,4.29,5.22,4.77,4.53,,
CCGATTAACATCAAACATCCCCCTGATGTTAATCGGGTCTTGATTCGCTTGACGCTGCTG,6.59,6.38,6.53,6.6,5.44,5.97,
CCGATTAACATCAAAATTCCCTGTGATGTTAATCGGGTCTTGATTCGCTTGACGCTGCTG,4.81,6.86,5.96,6.37,5.07,4.2,
CCGATTAACATCAGGGGGGGTAATGATGTTAATCGGGTCTTGATTCGCTTGACGCTGCTG,4.27,,4.83,4.38,3.7,6.38,3.94
CCGATTAACATCACGGAAATACCTGATGTTAATCGGGTCTTGATTCGCTTGACGCTGCTG,1.01,,2.56,4.47,1.12,,1.39
CCGATTAACATCAAAAAATCACCTGATGTTAATCGGGTCTTGATTCGCTTGACGCTGCTG,2.88,4.37,8.12,3.98,5.67,,
CCGATTAACATCAAGGGGGGGACTGATGTTAATCGGGTCTTGATTCGCTTGACGCTGCTG,6.81,,4.41,4.98,4.74,5.71,4.24
CCGATTAACATCAGGGGTAGAACTGATGTTAATCGGGTCTTGATTCGCTTGACGCTGCTG,1.85,,,1.92,1.99,5.07,1.11
CCGATTAACATCAGGACCTTCCCTGATGTTAATCGGGTCTTGATTCGCTTGACGCTGCTG,2.74,2.66,1.9,5.89,1.95,,
CCGATTAACATCACCCTCGAGGGTGATGTTAATCGGGTCTTGATTCGCTTGACGCTGCTG,1.01,,1.08,1.65,2.34,1.1,1.78
CCGATTAACATCAGGCGAACCCCTGATGTTAATCGGGTCTTGATTCGCTTGACGCTGCTG,1.57,1.1,1.37,2.96,1.53,,
CCGATTAACATCAGGAAGATCCCTGATGTTAATCGGGTCTTGATTCGCTTGACGCTGCTG,3.43,1.84,2.71,5.44,1.57,,
CCGATTAACATCACGGTGTTTCCTGATGTTAATCGGGTCTTGATTCGCTTGACGCTGCTG,1.53,1.22,2.06,2.67,2.96,,
CCGATTAACATCATACTTCCCCATGATGTTAATCGGGTCTTGATTCGCTTGACGCTGCTG,3.97,4.88,3.18,3.58,4.41,4.69,
CCGATTAACATCAGGGTAATTTATGATGTTAATCGGGTCTTGATTCGCTTGACGCTGCTG,4.07,6.3,3.68,6.31,4.9,3.64,
CCGATTAACATCAGGGAAATTAATGATGTTAATCGGGTCTTGATTCGCTTGACGCTGCTG,3.37,5.52,2.54,4.81,4.27,4.18,
CCGATTAACATCACGGAAACACCTGATGTTAATCGGGTCTTGATTCGCTTGACGCTGCTG,1.22,,1.78,2.29,3,,1.16
CCGATTAACATCAGGACATACCCTGATGTTAATCGGGTCTTGATTCGCTTGACGCTGCTG,1.92,2.84,2.79,5.54,1.78,,
CCGATTAACATCACGGGAAGTACTGATGTTAATCGGGTCTTGATTCGCTTGACGCTGCTG,1.21,1.43,8.29,3.28,1.09,1.57,
CCGATTAACATCAAAAAAACACCTGATGTTAATCGGGTCTTGATTCGCTTGACGCTGCTG,3.14,4.03,4.97,4.34,6.24,,
CCGATTAACATCAAATCCCCCCCTGATGTTAATCGGGTCTTGATTCGCTTGACGCTGCTG,8.93,,7.98,6.62,6.87,9.25,9
